Reference: the supplement of paper PMC8728848
This is one part of a sample in which the strongest signals are shown more often than they occur.

System: Neu5Ac(a2-3)Gal(b1-4)Glc
Experiment: glycan array binding signal (z-score within array); higher = stronger binding
Conditions: glycan notation: IUPAC condensed, linker removed
In short: (§1)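 Arrays were curated from the Consortium for Functional Glycomics database, 3228 in total, and kept only where the protein sequence was available. Binding is expressed as a within-array Z-score. This score was averaged across arrays of the same protein sequence at different concentrations or buffers and across linkers, and negative values can be read as non-binding.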

First: Actinohivin (Actinomycete K97)
Second: MIC3-MAR1b (Eimeria tenella), B6VCV4
The “glycan array binding signal (z-score)” value of the first is higher: 0.053 for the first, -0.453 for the second.

For “SiiE (Salmonella typhimurium), A0A0H3NVH0”, the “glycan array binding signal (z-score)” value was 2.39.

System: Neu5Ac(a2-3)Gal(b1-4)[Fuc(a1-3)]GlcNAc(b1-6)[Neu5Ac(a2-3)Gal(b1-3)]GalNAc
Experiment: as above
Conditions: glycan notation: IUPAC condensed, linker removed
In short: as §1

Going from Actinohivin (Actinomycete K97) to Epa22, the “glycan array binding signal (z-score)” value rises from -0.02 to 0.118.

For “AgI/II Vhelical-GFP (Streptococcus mutans)”, the “glycan array binding signal (z-score)” value was -0.178.

System: Neu5Ac(a2-6)Gal(b1-3)GlcNAc(b1-3)[Gal(b1-4)GlcNAc(b1-6)]Gal(b1-4)Glc
Experiment: as above
Conditions: glycan notation: IUPAC condensed, linker removed
In short: as §1

Compared with “SpGH101 (Streptococcus pneumoniae), Q8DR60”, Epa22 is lower in “glycan array binding signal (z-score)” value: -0.168 for the first, -0.487 for the second.

Wza (Escherichia coli), P0A930 was tested, and the “glycan array binding signal (z-score)” value was 0.652.
